Laboratory results as given in the supplement of paper PMC6555819.

How the values were obtained:
Assay in all cases: PBM binding z-score (relative to random genomic background probes); higher = stronger binding; sequences stand for … in GC…GCGATTGACAGCGTAGAATGAAGG
[1] = test system: FXR:RXRa (NR concentration 270 nM, RXRa partner concentration 90 nM)
How it was run: (§1)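 Regression normalization was applied to scanned fluorescence from custom Agilent 4×180K protein-binding microarrays. Before scanning, arrays were incubated 1 h with ligand-free nuclear receptor dimers, and binding was detected with antibodies against each partner (one per run). Binding z-scores use the random background probes as reference.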

[2] = test system: LXRa:RXRa (NR concentration 270 nM, RXRa partner concentration 90 nM)
How it was run: as §1

[3] = test system: LXRa homodimer (NR concentration 270 nM)
How it was run: as §1

[4] = test system: LXRb:RXRa (NR concentration 270 nM, RXRa partner concentration 90 nM)
How it was run: as §1

[5] = test system: LXRb homodimer (NR concentration 270 nM)
How it was run: as §1

[6] = test system: PPARa:RXRa (NR concentration 270 nM, RXRa partner concentration 90 nM)
How it was run: as §1

[7] = test system: PPARg:RXRa (NR concentration 180 nM, RXRa partner concentration 90 nM)
How it was run: as §1

[8] = test system: PPARg:RXRa 270nM:90nM, anti-RXR (NR concentration 270 nM, RXRa partner concentration 90 nM)
How it was run: as §1

[9] = test system: PPARg:RXRa 30nM:10nM, anti-RXR (NR concentration 30 nM, RXRa partner concentration 10 nM)
How it was run: as §1

[10] = test system: PPARg:RXRa 90nM:30nM, anti-RXR (NR concentration 90 nM, RXRa partner concentration 30 nM)
How it was run: as §1

[11] = test system: PPARg:RXRa DBDmut IVT, anti-RXR (DBD mutation: RXRa K156A/R161A, NR concentration 270 nM, RXRa partner concentration 90 nM)
How it was run: as §1

[12] = test system: PPARg:RXRa IVT, anti-PPARg (NR concentration 270 nM, RXRa partner concentration 90 nM)
How it was run: as §1

[13] = test system: PPARg DBDmut:RXRa IVT, anti-PPARg (DBD mutation: PPARg1 K132A/R137A, NR concentration 270 nM, RXRa partner concentration 90 nM)
How it was run: as §1

[14] = test system: PPARg DBDmut IVT, anti-PPARg (DBD mutation: PPARg1 K132A/R137A, NR concentration 270 nM)
How it was run: as §1

[15] = test system: PPARg homodimer (NR concentration 180 nM)
How it was run: as §1

[16] = test system: PXR:RXRa (NR concentration 270 nM, RXRa partner concentration 90 nM)
How it was run: as §1

[17] = test system: PXR homodimer (NR concentration 270 nM)
How it was run: as §1

[18] = test system: RARa:RXR (NR concentration 270 nM, RXRa partner concentration 90 nM)
How it was run: as §1

[19] = test system: RARa homodimer (NR concentration 270 nM)
How it was run: as §1

[20] = test system: RARb:RXRa (NR concentration 270 nM, RXRa partner concentration 90 nM)
How it was run: as §1

| Sequence | PBM binding z-score [1] | PBM binding z-score [2] | PBM binding z-score [3] | PBM binding z-score [4] | PBM binding z-score [5] | PBM binding z-score [6] | PBM binding z-score [7] | PBM binding z-score [8] | PBM binding z-score [9] | PBM binding z-score [10] | PBM binding z-score [11] | PBM binding z-score [12] | PBM binding z-score [13] | PBM binding z-score [14] | PBM binding z-score [15] | PBM binding z-score [16] | PBM binding z-score [17] | PBM binding z-score [18] | PBM binding z-score [19] | PBM binding z-score [20] |
| --- | --- | --- | --- | --- | --- | --- | --- | --- | --- | --- | --- | --- | --- | --- | --- | --- | --- | --- | --- | --- |
| GCTAGTTGGTCAGTAAAAGGTCACACAGCGGTCG | 3.2 | 4.47 | 4.65 | 4.17 | 0.715 | 4.62 | 2.84 | 4.58 | 2.15 | 4.37 | 1.19 | 2.6 | -0.374 | -0.109 | 8.6 | 5.42 | 1.17 | 6.43 | 4.55 | 4.32 |
| TTACCAAGGTGAAGGTCGTTGGTCCCTCTGTAGA | 1.16 | 1.1 | -0.0893 | 1.2 | -0.734 | 2.45 | 2.79 | 4.07 | 1.8 | 3.33 | 2.04 | 3.34 | -0.723 | -0.44 | 0.993 | 1.03 | -0.26 | 1.49 | -0.694 | 2.17 |
| GCAGACAGGTGCAACGCAGGTAACTCAGGGTGGC | -0.722 | -0.509 | -0.668 | -0.958 | -1.31 | -0.475 | 0.119 | -0.844 | -0.761 | -0.904 | -0.637 | -0.593 | -1.75 | -1.51 | -0.974 | -0.377 | -0.796 | 0.0404 | -1.09 | -0.3 |
| CCAGACACGTGAAAGGTAACTCAGTCTGGTACGC | -0.513 | -0.178 | -0.428 | 0.0481 | -0.283 | 0.287 | 0.636 | 0.0199 | -0.466 | -0.253 | -0.261 | -0.369 | -0.212 | -0.126 | -0.0268 | -0.338 | -0.312 | -0.206 | 0.0098 | 0.231 |
| CCTATTAGTTGACCACAAGGGCAACCGAAGCTCG | 0.713 | 0.65 | 0.493 | 0.591 | 0.786 | 0.698 | 0.53 | 0.203 | 0.1 | 0.256 | 0.687 | 0.913 | 0.619 | 0.658 | 1.46 | 0.841 | 1 | 0.762 | 1.46 | 1.49 |
| TTACCGAGGTGAAGGTCGTTGATCCCTCTGTAGA | 2.23 | 2.18 | -0.314 | 1.71 | -0.388 | 2.95 | 3.07 | 3.81 | 1.61 | 3 | 1.78 | 3.4 | 0.416 | 0.34 | 0.505 | 1.72 | 0.178 | 1.84 | -0.539 | 2.11 |
| TCATAAAGGTAAACAGGTGAAAGTCCGTAAGTTA | 1.21 | 1.53 | 0.0462 | 1.44 | -0.2 | 2.83 | 2.29 | 3.47 | 4.28 | 3.89 | 3.73 | 2.72 | 0.109 | 0.863 | 1.24 | 1.22 | 0.86 | 1.89 | 1.6 | 1.65 |
| GGAACGAGGGCTTTCGAGTTGATAGCATGGCGAT | -0.242 | -0.418 | -0.465 | -0.655 | -0.894 | -0.173 | 0.0484 | -0.127 | -0.533 | -0.499 | 0.386 | -0.141 | -0.402 | -0.448 | -0.921 | 0.129 | -0.343 | 0.0983 | -0.868 | -0.36 |
| CGAACTAGGTCATCAAGGACAGTGAATACATTGA | 3.45 | 2.23 | 0.477 | 1.76 | -0.245 | 4.53 | 7.15 | 6.3 | 3.43 | 5.6 | 8.23 | 8.64 | 1.85 | 1.55 | 1.45 | 2 | 1.45 | 2.13 | 0.127 | 3.88 |
| TAGCCTAGGTCAGATCGCGCCAGTATACGCTATA | 1.75 | 0.937 | -0.15 | 1.09 | -0.19 | 1.63 | 0.856 | 0.842 | 0.125 | 0.595 | 0.721 | 1.46 | -0.73 | 0.133 | 0.207 | 0.262 | -0.578 | 0.7 | -0.794 | 2.95 |
| TAGCCTAGGTCATTGCGCCAGTATAGTACGCATC | 4.86 | 3.69 | 1.05 | 2.41 | 0.632 | 3.48 | 2.25 | 2.49 | 0.591 | 1.63 | 1.65 | 2.83 | 1.15 | 0.064 | 1.7 | 1.89 | -0.0218 | 2.62 | -0.455 | 3.7 |
| CTTGAAAGGTCGTGCTCAGGTGAGTATACCAAAC | 5.86 | 4.22 | 0.0529 | 4.1 | 0.221 | 5.03 | 2.74 | 3.62 | 0.962 | 2.69 | 0.999 | 2.01 | 1.03 | 0.763 | 1.71 | 3.72 | 0.102 | 4.53 | 0.107 | 3.99 |
| CGAACGACGGCATGAGTTGATAGCAAATGCCGAT | -0.791 | -1.12 | -0.686 | -1.11 | -1.32 | -1.22 | 0.598 | -0.893 | -0.557 | -0.878 | -1.05 | -1.08 | -1.17 | -0.517 | -0.497 | -0.722 | -0.155 | -0.909 | -0.629 | -1.05 |
| CGTCCAAGGTCAAAAGTCAGTGAAGAGATGACGG | 6.47 | 5.19 | 0.641 | 3.79 | 1.42 | 5.14 | 5.67 | 5.87 | 3.41 | 5 | 2.6 | 3.24 | 0.212 | -0.048 | 1.17 | 3.92 | 0.638 | 4.84 | 0.448 | 4.63 |
| CCTATTAGTTGAGCATAAGGGCAACCGAAGCTCG | 0.0961 | -0.117 | 0.193 | -0.0125 | 0.346 | 0.124 | 0.333 | 0.305 | -0.0457 | 0.368 | -0.00699 | 0.0681 | -0.0638 | 0.243 | 1.36 | 0.18 | 0.549 | 0.348 | 1.39 | 1.1 |
